Test results as given in PubChem BioAssay (NCI).
The panel holds about 79,000 compounds, 15% with a hit somewhere; the sample as a whole holds those more often. A number with no mark means an inactive call. The source made the active and inactive calls. No stated cut-off is given here; in the data, active means growth inhibition above about 70%; inactive means the rest.

Experiment: NCI Yeast Anticancer Drug Screen. Data for the cln2 rad14 strain (AID 165);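 further: 0% = growth equal to vehicle treated cultures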
Details: S. cerevisiae cln2 rad14 strain, at 50.0 µM, active compounds read high
Experimental: Growth inhibition of yeast strains with defined genetic alterations is measured as a screen for potential anti-cancer activity. Selected strains with alterations in DNA damage repair or cell cycle control were exposed to compounds and growth inhibition was measured relative to vehicle treated controls. The strain used in this assay is cln2 rad14

Compound | growth inhibition
CC(=O)OC1CCC2(C)C(CCC3C2CCC2(C)C(c4ccc(=O)oc4)C(OC(C)=O)CC32O)C1 (stereo not given) | 4.5%
Cc1nc2ccccc2c(=O)n1-c1ccccc1F | 4.8%
COc1ccccc1-n1c(C)nc2ccccc2c1=O | 2.8%
O=[N+]([O-])c1cccc([As](=O)(O)c2ccc(O)c([N+](=O)[O-])c2)c1 | -4.3%
C=C1CC2C3CC=C4CC(OC(C)=O)CCC4(C)C3CCC2(C)C1=O (stereo not given) | 0.55%
NNC(=O)NNC(=O)NN | 1.65%
COc1cccc2c1C(=O)c1c(O)c3c(c(O)c1C2=O)C[C@@](O)(C(=O)CO)C[C@@H]3OC1CC(N2CCOCC2C#N)C(O)C(C)O1 (stereo not given in full) | 89.8% (active)
CCOP(=O)(OCC)/C(C#N)=C/c1cccc(OC)c1 | 16.9%
C[As+](C)(C)c1ccc(Br)c([N+](=O)[O-])c1 | -13.2%
N#CCO | -5.4%
O=[N+]([O-])c1cccc2cccnc12 | 4.2%
[O-][Cl+3]([O-])([O-])[O-].[O]=[Ru]=[O].c1ccc(-c2ccccn2)nc1.c1ccc(-c2ccccn2)nc1 | 14.2%
CCCCOCCOC(=O)CCl | -14.8%
CCNC1=C(N2CC2)C(=O)C(NCC)=C(N2CC2)C1=O | 8.1%
CS(=O)(=O)c1ccc(COP(N)(=O)N(CCCl)CCCl)cc1 (stereo not given) | 11.3%
CCCCCCCBr | 0.6%
CC1(C)OP(=O)(c2ccccc2)C=C1Br (stereo not given) | -11.8%
Cc1ccc(C(=O)C(C)N)cc1C (stereo not given) | 15.2%
CP(C)(=S)P(C)(C)=S | -9.1%
COc1ccc(C(CC(=O)O)CC(=O)c2ccc(N(CCCl)CCCl)cc2)cc1 (stereo not given) | 74.7% (active)

Compound | growth inhibition
Cc1ccc(C)c(C(C)NC2=NCCO2)c1 (stereo not given) | 1.2%
NNC(N)=NCCCC(N)C(=O)O (stereo not given) | 5.2%
[Cl][Sn]1([Cl])[CH2]CCCCCC[CH2][Sn]([Cl])([Cl])[CH2]CCCCCC[CH2]1 | 33.8%
CCOP(=O)(CC#N)OCC | -6.4%
O=C1C(Br)=C(N2CC2)C(=O)C(Br)=C1N1CC1 | 79.2% (active)
CCC1(CCBr)C(=O)NC(=O)NC1=O | -34.5%
CCCCOCCOP(=O)(OCCOCCCC)OCCOCCCC | -14.8%
COc1cccc(C2CC(=O)c3cccn32)c1 (stereo not given) | 21.3%
COC(=O)C(C)N(CCCl)P1(=O)OCCCN1CCCl (stereo not given) | 8.7%
CC(C)C1C=Cc2ccccc21 (stereo not given) | -13.1%
CCN(CC)c1cccc(OC(=O)NC)c1 | -15.8%
O=C1C=CC(=O)N1CO | 6.4%
C=C1CCN2CC[C@@H](OC(=O)/C(C)=C\C)[C@@H]12 | -1.9%
CCCCCCP(=O)(O)O.[Zn+2] | -9.9%
CC(=O)CC(C)C(=O)O (stereo not given) (tested in a mixture with another compound) | -6.55%
[N-]=[N+]=NC(=O)Nc1ccccc1F | -19.3%
C/C=C1/CN2CCC1CC2C(O)c1ccnc2ccc(OCCO)cc12 (stereo not given) | -9.35%
CN(C)CC1C(O)C2CCN1CC2 (stereo not given) | -5.3%
NC(=O)C(Cl)c1ccccc1 (stereo not given) | -23.6%
CC(Nc1c([N+](=O)[O-])ccc(C(=O)NCCN(C)C)c1[N+](=O)[O-])C(=O)Nc1ccc(N(CCCl)CCCl)cc1 (stereo not given) | 7.35%
